Results as given in PubChem BioAssay (NCI).
This is part of a sample that, as a whole, favours compounds with a hit. Of some 83,000 tested, about 20% had one in any assay.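 Method: cells in 96-well plates; compound added at one concentration; 48 h incubation; percent growth measured; values under 10 scored active.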 Calls of active or inactive are those of the source.

How the values were obtained:
Experiment in all cases: NCI-60 one-dose screen, 48 h (100 = growth as untreated, 0 = no growth, -100 = all killed)
Settings in all cases: 10 µM unless noted
SR leukemia = tested on: SR leukemia
RPMI-8226 leukemia = tested on: RPMI-8226 leukemia
OVCAR-8 ovarian = tested on: OVCAR-8 ovarian
OVCAR-5 ovarian = tested on: OVCAR-5 ovarian
SK-OV-3 ovarian = tested on: SK-OV-3 ovarian
IGROV1 ovarian = tested on: IGROV1 ovarian
OVCAR-3 ovarian = tested on: OVCAR-3 ovarian
HS 578T breast = tested on: HS 578T breast
NCI/ADR-RES ovarian = tested on: NCI/ADR-RES ovarian
T-47D breast = tested on: T-47D breast
BT-549 breast = tested on: BT-549 breast
MDA-MB-435 melanoma = tested on: MDA-MB-435 melanoma
SW-620 colon = tested on: SW-620 colon
MCF7 breast = tested on: MCF7 breast
HCT-116 colon = tested on: HCT-116 colon
HCC-2998 colon = tested on: HCC-2998 colon
KM12 colon = tested on: KM12 colon
MDA-MB-468 breast = tested on: MDA-MB-468 breast
OVCAR-4 ovarian = tested on: OVCAR-4 ovarian

Measured: growth

CN(C)CCOc1ccc(C(=O)C2[C@H](c3ccc(Cl)cc3)[C@@H](c3ccccc3)NC23C(=O)Nc2ccc(Br)cc23)cc1 (some centres not stated)
active: SR leukemia -36.4% | RPMI-8226 leukemia -30.8% | OVCAR-8 ovarian -61.8% | OVCAR-3 ovarian -4.55% | MDA-MB-435 melanoma -66.5% | SW-620 colon -80% | MCF7 breast -59.8% | HCT-116 colon -96.6% | HCC-2998 colon -94.4% | KM12 colon -48.4% | MDA-MB-468 breast -84.7%
inactive: OVCAR-5 ovarian 36.4% | SK-OV-3 ovarian 96% | IGROV1 ovarian 29.1% | HS 578T breast 58.7% | NCI/ADR-RES ovarian 23% | T-47D breast 42% | BT-549 breast 67%

C=C1CC[C@@H]2[C@]3(C)COC(c4ccccc4)O[C@@H]3CC[C@@]2(C)[C@@H]1C/C=C1/C(=O)OCC1OC(C)=O (some centres not stated)
inactive: SK-OV-3 ovarian 93.7% | HS 578T breast 61.5%
active: SR leukemia -32.8% | RPMI-8226 leukemia -42.4% | OVCAR-8 ovarian -64.9% | OVCAR-5 ovarian -78.5% | IGROV1 ovarian -51.3% | OVCAR-3 ovarian -88.2% | NCI/ADR-RES ovarian -73.1% | T-47D breast -45.1% | BT-549 breast -93.5% | MDA-MB-435 melanoma -29.3% | SW-620 colon -49.1% | MCF7 breast -56.7% | HCT-116 colon -94.7% | HCC-2998 colon -76.2% | KM12 colon -9.91% | MDA-MB-468 breast -89.8%

Nc1nc(C(F)(F)F)cs1
inactive: SR leukemia 101% | RPMI-8226 leukemia 115% | OVCAR-8 ovarian 105% | OVCAR-5 ovarian 113% | OVCAR-4 ovarian 108% | IGROV1 ovarian 107% | OVCAR-3 ovarian 108% | HS 578T breast 109% | NCI/ADR-RES ovarian 104% | T-47D breast 99.4% | BT-549 breast 114% | MDA-MB-435 melanoma 100% | MCF7 breast 93.2% | HCT-116 colon 111% | HCC-2998 colon 105% | KM12 colon 100% | MDA-MB-468 breast 101%

N#Cc1c(-c2ccc(Br)cc2)nc2n[nH]c(-c3ccc(Br)cc3)c2c1-c1ccc(C(F)(F)F)cc1
active: SR leukemia -11.6% | RPMI-8226 leukemia 0.725% | IGROV1 ovarian 6.15% | T-47D breast 3.49% | MDA-MB-435 melanoma 3.09% | MCF7 breast 5.3% | HCT-116 colon 6.76%
inactive: OVCAR-8 ovarian 40.4% | OVCAR-5 ovarian 47.7% | OVCAR-4 ovarian 11.8% | OVCAR-3 ovarian 10.7% | NCI/ADR-RES ovarian 23.7% | BT-549 breast 11.3% | HCC-2998 colon 21.8% | KM12 colon 10.9%

N/N=C(\N)c1c(N)nc(=S)[nH]c1-c1ccc(Cl)cc1Cl
inactive: SR leukemia 97.3% | RPMI-8226 leukemia 109% | OVCAR-8 ovarian 110% | OVCAR-5 ovarian 108% | SK-OV-3 ovarian 86.7% | IGROV1 ovarian 106% | OVCAR-3 ovarian 109% | HS 578T breast 100% | NCI/ADR-RES ovarian 114% | T-47D breast 92.6% | BT-549 breast 100% | MDA-MB-435 melanoma 111% | SW-620 colon 106% | MCF7 breast 95.6% | HCT-116 colon 113% | HCC-2998 colon 103% | KM12 colon 105% | MDA-MB-468 breast 110%

COc1ccc(CCC2c3c(cc4c(c3OC)OCO4)CCN2C)cc1 (configuration not stated)
inactive: HS 578T breast 11%
active: SR leukemia -18.2% | RPMI-8226 leukemia -28.5% | OVCAR-8 ovarian -41.7% | OVCAR-5 ovarian -16.5% | SK-OV-3 ovarian -37.6% | IGROV1 ovarian -52.4% | OVCAR-3 ovarian -21.2% | NCI/ADR-RES ovarian -54.5% | T-47D breast -43.1% | BT-549 breast -69.9% | MDA-MB-435 melanoma -66.2% | SW-620 colon -78.1% | MCF7 breast -82.3% | HCT-116 colon -58.3% | HCC-2998 colon -78.8% | KM12 colon -37.3% | MDA-MB-468 breast -81.5%

N#Cc1cnn(C(=O)c2ccccc2Br)c1NC(=O)c1ccc(Br)cc1Cl
inactive: SR leukemia 78.2% | RPMI-8226 leukemia 102% | OVCAR-8 ovarian 104% | OVCAR-5 ovarian 102% | OVCAR-4 ovarian 101% | IGROV1 ovarian 115% | OVCAR-3 ovarian 119% | NCI/ADR-RES ovarian 98.7% | T-47D breast 97% | BT-549 breast 91.1% | MDA-MB-435 melanoma 103% | MCF7 breast 95.4% | HCT-116 colon 103% | HCC-2998 colon 108% | KM12 colon 102% | MDA-MB-468 breast 94.2%

Nc1nc(-c2ccccc2)c(N=Nc2ccc(Cl)cc2[N+](=O)[O-])s1
inactive: SR leukemia 99.7% | RPMI-8226 leukemia 94.2% | OVCAR-8 ovarian 91.3% | OVCAR-5 ovarian 101% | SK-OV-3 ovarian 96.5% | IGROV1 ovarian 80.5% | OVCAR-3 ovarian 108% | HS 578T breast 79.6% | NCI/ADR-RES ovarian 101% | T-47D breast 61.2% | BT-549 breast 92.6% | SW-620 colon 102% | MCF7 breast 60.3% | HCT-116 colon 97.1% | HCC-2998 colon 102% | KM12 colon 102% | MDA-MB-468 breast 89.7%
